The list shows a part of the results. Calls of active or inactive are those of the source.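 How the source made its calls: active means mean inhibition above the hit cutoff derived in the earlier primary screen (cut at about 25% in these data); inactive means the rest.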
Experiment: viability loss in Ba/F3 EpoR-JAK2V617F cells, confirmation, JAK2V617F inhibitor project, cell-based, luminescence, triplicate (AID 1521);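 further: 0% = DMSO-treated cells and 100% = JAK inhibitor I control wells; higher means lower luminescence from reduced cell ATP and viability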
Settings: CellTiter-Glo luminescence, at 5.6 µM, hits give high values

For `CN(C)CC1Oc2ccccc2OC1(O)c1ccccc1` (stereo unspecified), the inhibition was 98.7% (active).

Source: PubChem BioAssay AID1521 (The Scripps Research Institute Molecular Screening Center, 2009)
